{"source": "PubChem BioAssay (NCATS)", "note": "Records with an inconclusive call do not appear. A call without a number means that no potency is given here. Activity calls are given as the source filed them. The call rests on the fitted dose curve; in most records, active means well fitted curve in the direction sought with a large enough effect; inconclusive means small, poorly fitted or top-dose-only effect, or another doubt; inactive means no such curve, though single readings can be large; an effect the other way counts as inactive or inconclusive.", "data": [{"system": "Zika virus NS2B-NS3 protease", "test": "Primary screen GU AMC qHTS for Zika virus inhibitors (AID 1347154); further: nearly all actives have a fitted effect of over 70% in size", "settings": "Zika NS2B-NS3 unlinked protease, AMC fluorogenic substrate; series mostly up to 54.1 µM", "method_in_brief": "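Fluorogenic AMC-substrate cleavage by noncovalent NS2B-NS3 protease complex (25 nM, pH 8.0 Tris buffer with Tween 20) followed for 15 minutes at room temperature (~20% conversion). Percent inhibition from ex340/em450 signal change, fitted by 4-parameter Hill equation.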", "values": [{"compound": "NC1=NC(=O)N2CC12", "note": "(stereo not drawn)", "Potency": "inactive"}, {"compound": "CC(C)(C)NC[C@H](O)c1ccc(O)cc1Cl", "Potency": "inactive"}, {"compound": "CC(N[C@H]1C[C@H]1c1ccccc1)c1ccc2c(c1)OCCO2", "note": "(stereo partly drawn)", "Potency": "inactive"}, {"compound": "CC(C)[C@]12O[C@H]1[C@@H]1O[C@]13[C@]1(O[C@H]1C[C@H]1C4=C(CC[C@@]13C)C(=O)OC4)[C@@H]2O", "Potency": "inactive"}, {"compound": "CCCCOC(=O)c1ccccc1C(=O)OCc1ccccc1", "Potency": "inactive"}, {"compound": "Oc1ccc2c3c1O[C@H]1[C@@H](O)C=C[C@H]4[C@@H](C2)NCC[C@@]341", "Potency": "inactive"}, {"compound": "CCOCCOC(C)=O", "Potency": "inactive"}, {"compound": "CN1CCN(c2ccc([N+](=O)[O-])c3no[n+]([O-])c23)CC1", "Potency": "inactive"}, {"compound": "c1cc2c(cc1[C@H]1OC[C@H]3[C@H]1CO[C@H]3c1ccc3c(c1)OCO3)OCO2", "Potency": "inactive"}, {"compound": "COC1=C[C@@H]2[C@@H]3Cc4ccc(OC)c(O)c4[C@]2(CCN3C)CC1=O", "Potency": "inactive"}, {"compound": "CCOC(=O)Nc1ccc(NCc2ccc(F)cc2)cc1N", "Potency": "inactive"}, {"compound": "CCc1c(C(=O)C(N)=O)c2c(OCC(=O)O)cccc2n1Cc1ccccc1", "Potency": "inactive"}, {"compound": "O=C(O)CNC(=O)c1c(O)c2ccccc2n(Cc2ccccc2)c1=O", "Potency": "inactive"}, {"compound": "O=C(NCC1CCOCC1)c1cnc(Nc2ccc(Cl)cc2Cl)nc1C(F)(F)F", "Potency": "inactive"}, {"compound": "ClC1=C(Cl)[C@]2(Cl)[C@@H]3[C@@H]4C[C@@H]([C@H]5O[C@@H]45)[C@@H]3[C@@]1(Cl)C2(Cl)Cl", "Potency": "inactive"}, {"compound": "CC(=O)Nc1ccc(OC[C@](C)(O)C(=O)Nc2ccc([N+](=O)[O-])c(C(F)(F)F)c2)cc1", "Potency": "inactive"}, {"compound": "CN[C@@H]1Cc2cccc3[nH]c(=O)n(c23)C1", "Potency": "inactive"}, {"compound": "O=C(N[C@@H](COc1ccc2[nH]c(=O)[nH]c2c1)c1ccccc1)c1cccn(Cc2ccc(F)c(F)c2)c1=O", "Potency": "inactive"}, {"compound": "CC1(N2CCC(n3c([C@@H]4CCCNC4)nc4ccccc43)CC2)CCCCCCC1", "Potency": "inactive"}, {"compound": "CCNC(=O)C[C@@H]1N=C(c2ccc(Cl)cc2)c2cc(OC)ccc2-n2c(C)nnc21", "Potency": "inactive"}, {"compound": "COC[C@H]1OC(=O)c2coc3c2[C@@]1(C)C1=C(C3=O)[C@@H]2CC[C@H](O)[C@@]2(C)C[C@@H]1OC(C)=O", "Potency": "inactive"}, {"compound": "c1ccc2c(CN3CCNCC3)cccc2c1", "Potency": "inactive"}, {"compound": "O=C(Oc1ccc([N+](=O)[O-])cc1)N1CCN(Cc2cccc(Oc3ccccc3)c2)CC1", "Potency": "inactive"}, {"compound": "CC(C)[C@H]1C(=O)N[C@H](CO)Cc2c[nH]c3cccc(c23)N1C", "Potency": "inactive"}, {"compound": "CCN(CC)C(=O)c1ccc(C2=CC3(CCNCC3)Oc3cccc(O)c32)cc1", "Potency": "inactive"}, {"compound": "O=C(Oc1ccc([N+](=O)[O-])cc1)N1CCC(C(O)(c2ccc3c(c2)OCO3)c2ccc3c(c2)OCO3)CC1", "Potency": "inactive"}, {"compound": "C=CC(=O)NCNC(=O)C=C", "Potency": "inactive"}, {"compound": "CCNC(=O)CC1N=C(c2ccc(Cl)cc2)c2cc(OC)ccc2-n2c(C)nnc21", "note": "(stereo not drawn)", "Potency": "inactive"}, {"compound": "CC(C)N(CCNC(=O)CN1CCCC1=O)C(C)C", "Potency": "inactive"}, {"compound": "C=C[C@@H]1CN2CCC1C[C@@H]2[C@@H](O)c1ccnc2ccccc12", "note": "(stereo partly drawn)", "Potency": "inactive"}, {"compound": "CCN1CCN(C(=O)Cc2ccc(Nc3ncc(F)c(Nc4ccc(C(=O)Nc5ccccc5Cl)cc4)n3)cc2)CC1", "Potency": "inactive"}, {"compound": "CCC(=O)O[C@@H]1C=C2CCC3C(CCC4(C)C3CC[C@@H]4OC(=O)CC)C2CC1", "note": "(stereo partly drawn)", "Potency": "inactive"}, {"compound": "O=C1C=CC[C@@H]2[C@H]3CCCN4CCC[C@@H](CN12)[C@@H]34", "Potency": "inactive"}, {"compound": "COc1ccc(N(C(=O)Oc2c(C)cccc2C)c2ccnc(Nc3ccc(N4CCN(C)CC4)cc3)n2)c(OC)c1", "Potency": "inactive"}]}, {"system": "Zika virus NS2B-NS3 protease (unlinked complex)", "test": "Primary screen GU Rhodamine qHTS for Zika virus inhibitors: Unlinked NS2B-NS3 protease assay (AID 1347159); further: nearly all actives have a fitted effect of over 60% in size; further: potency means the concentration at half of the fitted maximal effect", "settings": "Recombinant ZIKV NS2B-NS3 protease, Rhodamine110 substrate fluorescence; series mostly up to 107 µM", "method_in_brief": "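In dose–response format, inhibition of unlinked protease (25 nM) was measured with 1.5 microM bis-peptide Rhodamine110 substrate. Aprotinin served as the intraplate control.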", "values": [{"compound": "CC(N[C@H]1C[C@H]1c1ccccc1)c1ccc2c(c1)OCCO2", "note": "(stereo partly drawn)", "Potency": "inactive"}, {"compound": "CN1CCN(c2ccc([N+](=O)[O-])c3no[n+]([O-])c23)CC1", "Potency": "inactive"}, {"compound": "CCOC(=O)Nc1ccc(NCc2ccc(F)cc2)cc1N", "Potency": "inactive"}, {"compound": "CCc1c(C(=O)C(N)=O)c2c(OCC(=O)O)cccc2n1Cc1ccccc1", "Potency": "inactive"}, {"compound": "O=C(O)CNC(=O)c1c(O)c2ccccc2n(Cc2ccccc2)c1=O", "Potency": "12.6 µM (active)"}, {"compound": "CC(=O)Nc1ccc(OC[C@](C)(O)C(=O)Nc2ccc([N+](=O)[O-])c(C(F)(F)F)c2)cc1", "Potency": "inactive"}, {"compound": "O=C(N[C@@H](COc1ccc2[nH]c(=O)[nH]c2c1)c1ccccc1)c1cccn(Cc2ccc(F)c(F)c2)c1=O", "Potency": "inactive"}, {"compound": "CC1(N2CCC(n3c([C@@H]4CCCNC4)nc4ccccc43)CC2)CCCCCCC1", "Potency": "inactive"}, {"compound": "CCNC(=O)C[C@@H]1N=C(c2ccc(Cl)cc2)c2cc(OC)ccc2-n2c(C)nnc21", "Potency": "inactive"}, {"compound": "O=C(Oc1ccc([N+](=O)[O-])cc1)N1CCN(Cc2cccc(Oc3ccccc3)c2)CC1", "Potency": "inactive"}, {"compound": "CCN(CC)C(=O)c1ccc(C2=CC3(CCNCC3)Oc3cccc(O)c32)cc1", "Potency": "inactive"}, {"compound": "CCNC(=O)CC1N=C(c2ccc(Cl)cc2)c2cc(OC)ccc2-n2c(C)nnc21", "note": "(stereo not drawn)", "Potency": "inactive"}, {"compound": "CC(C)N(CCNC(=O)CN1CCCC1=O)C(C)C", "Potency": "inactive"}, {"compound": "O=C1C=CC[C@@H]2[C@H]3CCCN4CCC[C@@H](CN12)[C@@H]34", "Potency": "inactive"}]}]}
